Screening results: PubChem BioAssay, several laboratories
CYP2C19 act: human CYP2C19 activators, primary screen, biochemical, luminescence; 96,000 tested, under 10 active; activation factor at 5 µM; Cytochrome P450 2C19 (Homo sapiens), P33261; recombinant CYP2C19, luciferin-H EGE luminescence; hits give high values; 0 = fully inhibited enzyme, 1 = untreated enzyme; AID 1025, 2008;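 active = activation factor of at least 2 at 5 µM in the primary screen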;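 also: 0 = wells with 2.5 mM tranylcypromine and 1 = vehicle-only wells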
Target sequence (P33261 whole entry, looked up): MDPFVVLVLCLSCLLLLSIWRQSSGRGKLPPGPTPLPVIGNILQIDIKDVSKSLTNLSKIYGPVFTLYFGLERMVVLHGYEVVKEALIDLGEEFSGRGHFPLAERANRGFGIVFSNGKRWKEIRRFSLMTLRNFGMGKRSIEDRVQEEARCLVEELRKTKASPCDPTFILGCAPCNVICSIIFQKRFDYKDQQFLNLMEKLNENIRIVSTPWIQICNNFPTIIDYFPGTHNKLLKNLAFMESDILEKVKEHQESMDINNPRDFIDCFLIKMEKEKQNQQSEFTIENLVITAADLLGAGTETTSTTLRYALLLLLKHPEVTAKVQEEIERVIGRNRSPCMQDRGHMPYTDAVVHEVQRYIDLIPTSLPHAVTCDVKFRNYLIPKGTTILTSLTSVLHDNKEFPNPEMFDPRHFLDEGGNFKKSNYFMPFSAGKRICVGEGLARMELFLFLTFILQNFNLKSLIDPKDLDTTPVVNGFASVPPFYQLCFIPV
PostGolgi ctrl: growth inhibition of yeast control strain, primary screen, counter-screen for post-Golgi transport modulator project. efflux-deficient yeast background strain, growth absorbance A615, 16 h. inhibition, % at 10 µM. 5% of 98,000 active
CYP2C9 inhib: blockers of cytochrome P450 2C9 activity – biochemical, luminescence, ADME assay, primary screen. 20% of 96,000 active. CYP2C9 Supersomes, luciferin-H conversion. inhibition, % at 5 µM;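 active = blocking of liver enzyme CYP2C9 beyond about 50% at 5 µM, limit read from the data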
CYP2C19 inhib: blockers of cytochrome P450 2C19 activity – biochemical, luminescence, ADME assay, primary screen; P33261; CYP2C19 Supersomes, luciferin-H EGE luminescence, 30 min; inhibition, % at 5 µM; 21% of 96,000 active; AID 778, 2007;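 active = CYP2C19 inhibition above a set limit at 5 µM in the primary screen, cut at about 50% in these data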;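 also: plate controls were negative control wells for no effect and 2.5 mM tranylcypromine positive control for full effect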
PostGolgi yeast: phenotypic screen on post-Golgi transport, primary screen. post-Golgi transport phenotypic cell assay. 0.9% of 98,000 active. inhibition, % at 10 µM. AID 739, 2007;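 also: yeast cells grown in 1536-well plates; yeast grown about 18 h at 30C before absorbance read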
CYP2C9 act: human CYP2C9 activators, primary screen, biochemical, luminescence; Cytochrome P450 2C9 (Homo sapiens), P11712; recombinant CYP2C9, luciferin-H conversion; hits give high values; factor 1 = untreated enzyme, 0 = blocked; activation factor at 5 µM; 1.4% of 96,000 active;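 active = activation factor of 2 or more for CYP2C9 at a 5 µM dose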;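 also: 0 = sulfaphenazole-blocked wells and 1 = vehicle-only wells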
Starred values were filed as active, the others as inactive; · = no result shown. An excerpt weighted towards active compounds, which were near 32% of everything screened. Rule as the data show it, unless noted: active = inhibition above about 30%; inactive = the rest.

SMILES | CYP2C19 act | PostGolgi ctrl | CYP2C9 inhib | CYP2C19 inhib | PostGolgi yeast | CYP2C9 act
COc1ccc(NC(=O)CCS(=O)(=O)c2cccc3nonc23)c(OC)c1 | 0.6 | -0.5 | 8.0 | 44.5 | 18.3 | 0.9
Cc1nc(Nc2ccc3c(c2)OCCO3)c2oc3ccccc3c2n1 | 0.1 | 19.2 | 75.7* | 85.1* | -3.7 | 0.2
CCCN(CCC)C(=O)Cc1coc2ccc3ccccc3c12 | 0.4 | 41.9* | -93.0 | 63.9* | -1.1 | 1.9
CCOC(=O)N1CCC(N2Cc3cccc(C(=O)Nc4ccc(OC)c(OC)c4)c3C2=O)CC1 | 0.3 | 37.0* | 94.8* | 70.0* | 1.9 | 0.1
N#CC12CCCCC1CC1CCCCC1(C#N)N2Cc1cccnc1 (stereo not given) | 0.9 | 8.0 | 4.8 | 11.4 | 5.2 | 1
COc1cccc(-c2csc(NC(=O)C3CC3)n2)c1 | 0.9 | 10.3 | 23.9 | 13.2 | -1.8 | 0.8
O=c1c(/C=N/O)c(Nc2ccccc2)nc2ccccn12 | 0.8 | 9.3 | 50.1* | 19.5 | -1.1 | 0.5
CCc1nc(SCCO)c2oc3ccccc3c2n1 | 0.5 | 4.7 | 65.8* | 51.0* | 18.9 | 0.3
COc1cc2c(cc1OC)CN(CC(=O)NC(=O)NCc1ccco1)CC2 | 1 | 10.8 | -1.2 | -0.9 | -0.7 | 1
O=C(NCCN1C(=O)C2C3C=CC(C3)C2C1=O)Nc1ccccc1O (stereo not given) | 0.2 | 10.5 | 17.3 | 76.9* | 9.8 | 0.8
CN1CCN(CC(=O)N(C)c2nc(-c3ccccc3)cs2)CC1 | 0.9 | -1.3 | 12.9 | 8.9 | -1.3 | 0.9
CCOc1ccc(-c2nc(CSc3nncs3)cs2)cc1OC | 0.5 | 7.4 | 7.1 | 53.3* | 4.1 | 0.9
OC1(Cc2ccn[nH]2)CCCCC1 | 1 | 2.4 | 2.7 | 1.0 | 10.4 | 1
COc1ccccc1NC(=O)COC(=O)c1cnccn1 | 0.9 | 1.7 | 32.3 | 12.0 | -1.3 | 0.7
Cc1ccc(C)c(NC(=O)C2CC(O)CN2C(=O)OC(C)(C)C)c1 (stereo not given) | 1 | -4.0 | 6.0 | 0.0 | -5.7 | 0.9
O=C1NC(=O)C2(COC3(CCCC3)OC2)S1 | 1 | 35.1* | -1.1 | -1.8 | 3.8 | 1
CC(=O)N(Cc1cc2cc(C)c(C)cc2n2nnnc12)CC1COCCO1 (stereo not given) | 0.8 | 1.1 | 4.4 | 24.6 | 3.5 | 1
Cc1nn(CCO)c(C)c1Oc1ccccc1O | 1 | 16.9 | -10.0 | 4.1 | -11.1 | 1.1
CCn1cc(/C=N/NC(=O)c2ccc(C#N)cc2F)c2ccccc21 | 0.8 | 2.1 | 32.3 | 24.4 | 1.5 | 0.7
O=C(c1ccco1)n1nc(-c2ccc(Cl)cc2)nc1NCc1ccco1 | 1 | 3.8 | 2.7 | 2.2 | -0.8 | 1
COc1ccc(-c2cnc(SCC(=O)Nc3ccc4c(c3)OCO4)n2Cc2ccco2)cc1 | 0 | 12.3 | 99.5* | 95.9* | -4.7 | 0
COc1ccc(N(C(=O)c2cccc(OC)c2OC)C2C=CS(=O)(=O)C2)c(OC)c1 (stereo not given) | 1.1 | 4.6 | -14.3 | -7.9 | -8.1 | 1.1
CCN(CC)S(=O)(=O)c1ccc(S(=O)(=O)Nc2ccc3c(c2)oc2ccccc23)cc1 | 0.3 | 24.6 | 99.5* | 69.6* | -0.3 | 0
COc1ccc(OC)c(S(=O)(=O)N2CCCCC2C(=O)O)c1 (stereo not given) | 1.1 | -2.5 | 5.7 | -10.7 | -7.5 | 0.9
Cc1cccc(NC(=O)c2ccc(COc3ccc(Cl)cc3Cl)o2)n1 | 0.6 | 19.3 | 56.1* | 44.1 | -4.6 | 0.4
SMILES | CYP2C19 act | PostGolgi ctrl | CYP2C9 inhib | CYP2C19 inhib | PostGolgi yeast | CYP2C9 act
CN(C)CCN1C(=O)c2oc3ccc(Cl)cc3c(=O)c2C1c1cccc(Br)c1 (stereo not given) | 0.9 | 12.2 | 28.0 | 6.9 | 3.8 | 0.7
COc1ccccc1/C=C1\SC(=S)N(Nc2nc(C)cc(C)n2)C1=O | 0.7 | -0.3 | -12.1 | 30.8 | 8.0 | 1.1
Cn1cccc1-c1nc2ccc(NC(=O)c3cccs3)cc2[nH]1 | 0.3 | 9.3 | 78.5* | 72.8* | -7.8 | 0.2
CCCOc1ccc(S(=O)(=O)NCCCN2CCOCC2)c2ccccc12 | 0 | 9.7 | -6.9 | 98.8* | 1.4 | 1.1
Cc1ccccc1NS(=O)(=O)c1ccc(C)c(C(N)=O)c1 | 0.1 | 11.1 | 11.1 | 89.8* | -3.3 | 0.9
Cc1ccc(S(=O)(=O)N2C(=O)C(c3ccccc3)SC2=Nc2ccccc2)cc1 (stereo not given) | 0.9 | 20.4 | 21.2 | 13.8 | 2.1 | 0.8
O=C(Cc1cccs1)Nc1nc2c(s1)CCCC2 | 0.9 | -2.7 | 19.9 | 9.8 | 34.9* | 0.8
COc1cccc(C(=O)Cn2c(N3CCOCC3)nc3c2c(=O)n(C)c(=O)n3C)c1 | 0.9 | -2.7 | 39.3 | 5.1 | 2.9 | 0.6
O=C(Nc1nc2ccccc2s1)C1CC(=O)N(c2ccc(Br)cc2)C1 (stereo not given) | 1 | 46.2* | 46.4 | 0.5 | -9.2 | 0.5
Cc1ccccc1-n1nc(C(=O)O)c(C)c(C#N)c1=O | 0.7 | -7.6 | 9.9 | 27.6 | -6.8 | 0.9
Cc1ccc(-n2nnnc2SCC(=O)N2CC(=O)Nc3ccccc32)cc1 | 0.5 | 10.5 | -47.8 | 51.5* | 3.7 | 1.5
CC(/C=C1\N=C(SCc2ccccc2Cl)SC1=O)=C\c1ccccc1 | 0.8 | 5.3 | 30.2 | 24.0 | -1.2 | 0.7
CS(=O)(=O)N(CC(=O)N1CCCC1)c1ccc2c(c1)OCCO2 | 0.8 | 3.1 | 25.3 | 22.7 | -8.1 | 0.7
O=C(NCc1nnc2n1CCCCC2)c1ccc(Cl)cc1Cl | 1 | 2.1 | -37.5 | -2.2 | 8.5 | 1.4
COc1ccc(NS(=O)(=O)c2ccc(NC(=S)NC(=O)C(C)C)cc2)cc1 | 0.2 | 12.7 | 64.5* | 79.1* | -8.0 | 0.4
CCN1CCc2c(C#N)c(N3CCCCC3)nc(N3CCOCC3)c2C1 | 0.6 | -0.4 | 67.8* | 39.7 | 8.5 | 0.3
CN(C)c1nc(NCc2ccccc2)nc(SCC(=O)Nc2ccc(Cl)c(Cl)c2)n1 | 0.5 | 14.5 | 85.9* | 48.0 | 0.2 | 0.1
CCC(C)(C)n1nnnc1CN(Cc1ccc(Cl)cc1)Cc1ccco1 | 0 | 15.2 | 95.6* | 97.4* | 2.3 | 0
CCCCC(=O)Nc1cccc(-c2nn3c(C)nnc3s2)c1 | 0.9 | 8.5 | 16.7 | 14.1 | 1.4 | 0.8
CCCOC(=O)c1cccc(NC(=O)C(C)(C)C)c1 | 0.2 | 15.4 | 59.4* | 79.0* | -0.8 | 0.4
Cc1sc2ncn(CC(=O)OCC(=O)NC(C)(C)C)c(=O)c2c1C | 0.7 | 10.3 | 36.2 | 26.2 | -5.8 | 0.6
